Screens: PubChem BioAssay, several laboratories
Anthrax LF inh2 – Bacillus anthracis LF protease inhibitors, primary screen, biochemical, multiplex microsphere, MLPCN library; Lethal factor (Bacillus anthracis), P15917; multiplex microsphere protease cleavage assay; inhibition, % at 10 µM; AID 588501, 2011; 0.12% of 360,000 active
Autofluor counter – counter-screen for toxin protease inhibitors: compound fluorescence; compound autofluorescence counterscreen, microsphere flow cytometry; stronger effect = higher value; fluorescence intensity (concentration not given with the values); 3.1% of 360,000 active; in the data active = fluorescence intensity above about 16000; inconclusive = no clear call, values can overlap the other calls
MazF activator – activators of E. coli MazEF toxin-antitoxin RNase, primary screen, biochemical, fluorescence, uHTS; Endoribonuclease toxin MazF (Escherichia coli (strain K12)), P0AE70; 0.32% of 350,000 active; FAM/BHQ RNA-DNA oligo cleavage fluorescence, 5 h; activation, % at 20 µM; in the data active = activation above about 50%
Target sequence (P0AE70 whole entry, looked up): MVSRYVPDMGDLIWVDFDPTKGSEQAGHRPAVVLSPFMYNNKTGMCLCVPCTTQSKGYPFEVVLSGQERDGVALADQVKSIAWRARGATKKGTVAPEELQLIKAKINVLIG
BoNT-A LC inh2 – BoNT/A light chain protease inhibitors, primary screen, biochemical, flow cytometry, MLPCN library. multiplex microsphere protease substrate cleavage. inhibition, % at 10 µM. 0.17% of 360,000 active
SSB-PriA inh – inhibitors of Klebsiella pneumoniae PriA binding to SSB C-terminal tail, primary screen, biochemical, AlphaScreen; 0.6% of 430,000 active; AlphaScreen SSBct-PriA binding, biotinylated peptide; inhibition, % at 33 µM; PriA–SSB C-terminal tail interaction (Klebsiella pneumoniae); in the data active = inhibition mostly above about 37%, no sharp cut-off; inactive = mostly below about 20%
BoNT-F LC inh – BoNT/F light chain protease inhibitors, primary screen, biochemical, flow cytometry, MLPCN library. Botulinum neurotoxin type F light chain protease (Clostridium botulinum). Multiplex microsphere protease cleavage assay. inhibition, % at 10 µM. 0.22% of 360,000 active. AID 588497, 2011; in the data active = inhibition above about 35%, passing the limit was not always enough; inconclusive = no clear call, values can overlap the other calls
Hits are given with their value; . = inactive; ? = inconclusive; / = not tested or not shown; + = active, no number. An excerpt weighted towards active compounds, which were near 3.3% of everything screened. Cut-off read from the data, not from the text of the source, unless noted: active = inhibition above about 30%; inconclusive = no clear call, values can overlap the other calls; inactive = below that.

SMILES	Anthrax LF inh2	Autofluor counter	MazF activator	BoNT-A LC inh2	SSB-PriA inh	BoNT-F LC inh
CCOC(=O)c1sc(NC(=O)c2ccncc2)c(C(=O)OCC)c1C	/	/	/	/	.	/
Cc1ccc(C(=O)OCC(=O)Nc2cc(F)ccc2F)cc1NC(=O)c1ccco1	.	.	.	.	.	.
Cc1ccc(-n2c(C)cc(C=NNC(N)=S)c2C)cc1	/	/	/	/	.	/
CCCn1c(SCC(=O)Nc2ccccc2N2CCCCC2)nc2c1c(=O)n(C)c(=O)n2C	.	.	.	.	.	.
CC1=CC(=NS(=O)(=O)c2ccc(C)cc2)C=C(O/N=C(\C)c2ccccc2)C1=O	/	/	/	/	.	/
CCCCN1CNC(=S)N(c2cc(C)ccc2C)C1	.	21773	.	.	.	.
CCOC(=O)Cn1c2ccc(F)cc2c2nc(C)sc21	.	.	.	.	.	.
O=C(NCC(c1ccco1)N1CCOCC1)c1cnc2ccccc2n1 (configuration not stated)	/	/	/	/	.	/
COc1ccccc1S(=O)(=O)Cc1ccc(C(=O)NCCN2CCCC2)o1	.	22371	.	.	.	.
CCOc1ccc(C=NNC(=O)CN2CCSCC2)cc1	/	/	/	/	.	/
CC1([N+](=O)[O-])COP(=O)(Nc2ccc(Cl)cc2)OC1 (configuration not stated)	.	.	.	.	.	.
COc1ccc2nc(NC(=O)CSc3nnc4n3C(C)(C)Cc3ccccc3-4)sc2c1	.	16715	.	.	.	.
CN(C)CCCNS(=O)(=O)c1cc(Cl)ccc1Cl	.	20853	.	?	.	.
CC(C)(C)NC(=O)c1ccc2c(c1)C(=O)N(C1CCCCC1)C2=O	.	16466	.	.	.	.
Cc1nnc(-c2cccc(Br)c2)c2cn(-c3ccccc3)nc12	.	32979	.	.	.	.
O=C(NCc1ccccn1)c1cccs1	.	17079	.	?	.	.
CC#CCCCC(=O)Nc1cc(OC)nc(OC)n1	.	22745	.	.	.	.
O=C(Nc1ccccc1)c1c(Br)sc2c1CCCC2	/	/	/	/	.	/
CCc1cccc(CC)c1-n1c(SCC(=O)N2CCc3ccccc3C2)nnc1-c1cccnc1	.	36354	.	.	.	.
O=C(NCCCNC(=O)c1ccc(Cl)cc1Cl)c1ccccn1	.	.	.	.	.	.
CC(Cc1ccccc1)=NNS(=O)(=O)c1ccc([N+](=O)[O-])cc1	.	.	88	.	.	.
CN(C)C(=O)c1ccc(NC(=O)c2cncc(Br)c2)cc1	.	21882	.	.	.	.
Clc1ccc(OCCCc2nc(-c3cccnc3)no2)c(Cl)c1	.	21481	.	.	.	.
O=C(O)c1ccccc1C(=O)c1ccc(Br)cc1	/	/	/	/	.	/
CCOc1ccc(/C=C/[N+](=O)[O-])c2ccccc12	.	.	.	47.0	.	.
SMILES	Anthrax LF inh2	Autofluor counter	MazF activator	BoNT-A LC inh2	SSB-PriA inh	BoNT-F LC inh
Cc1nnc2ccc(N3CCCC3)nn12	.	.	.	.	.	.
CC(=O)NC(=Nc1nc(C)cc(C)n1)Nc1ccc(F)cc1F	/	/	/	/	.	/
CS(=O)(=O)N1CCCc2ccc(NC(=O)NCc3ccc(Cl)cc3)cc21	/	/	/	/	.	/
Cc1ccccc1C(=O)Nc1ccc(-c2ccc3nnc(-c4ccccn4)n3n2)cc1	/	/	/	/	70	/
CCCOc1ccc(-c2nc(C#N)c(N3CCN(CC)CC3)o2)cc1	.	.	.	.	.	.
CCS(=O)(=O)Nc1cccc(C2=NN(S(=O)(=O)c3ccc(C)cc3)C(c3cccs3)C2)c1 (configuration not stated)	.	.	.	.	.	.
CC(C)CCNC(=O)c1cc2c(=O)[nH]c3ccccc3c2s1	.	.	.	.	.	.
Cc1nn(-c2ccc(F)cc2)c(Cl)c1/C=N/NC(=O)c1cccs1	.	.	68.3	.	/	.
CCOc1ccccc1NC(=O)Cc1csc(Nc2cccc(Cl)c2)n1	/	/	/	/	.	/
O=S(Cc1ccccc1)CC(O)(c1ccccc1)c1ccccc1 (configuration not stated)	.	21390	.	.	.	.
O=C(Cc1ccc2c(c1)OCO2)NCc1cncc(-c2cccs2)c1	/	/	/	/	.	/
CCOc1ccccc1C1C(C#N)=C(N)SC(N)=C1C#N	.	.	.	.	.	51
Cc1cccc(C=Nc2sc3c(c2C(=O)OC(C)(C)C)CCN(C)C3)c1O	/	/	/	/	45	/
N/C(=N\OC(=O)c1ccccc1Cl)c1ccccc1	.	22870	.	?	/	.
CS(=O)(=O)Nc1ccc(C(=O)NCCC2=CCCCC2)cc1	.	24230	.	?	.	.
CCn1nc([N+](=O)[O-])c(C(C#N)c2nc3ccccc3n2C)c(Cl)c1=O (configuration not stated)	.	.	.	.	.	.
COc1ccc(-c2cc(=O)n(-c3nc4ccccc4[nH]3)[nH]2)cc1	.	23993	.	?	40	.
CC(C)Nc1nc(-c2ccccc2)nnc1-c1ccccc1	.	.	.	.	.	.
CC1=CC(=C(C#N)c2nc3ccccc3s2)C=C(C)N1c1ccc(F)cc1	.	.	.	36.4	.	.
CCOC(=O)C(NC(=O)[C@@H]1CCCN1c1nc2ccccc2o1)C(=O)OCC	/	/	/	/	.	/
CCc1cccc2sc(N(CCN3CCOCC3)C(=O)CCc3ccccc3)nc12	/	/	/	/	.	/
Cc1ccc(-n2ncc3c(=O)[nH]c(SCC(=O)N4CCC(C)CC4)nc32)cc1C	.	.	.	.	86.1	.
CCc1ccc(CCC(=O)Nc2sc(C)c(C)c2C(=O)OC)o1	.	21036	.	.	.	.
O=C(Cc1cccs1)Nc1ccc2c(c1)N(C(=O)c1ccco1)CC2	/	/	/	/	.	/
CCN(CC)c1ccc(C(=C2C=CC(=[N+](CC)CC)C=C2)c2ccc(S(=O)(=O)O)cc2S(=O)(=O)[O-])cc1	.	.	.	.	82	.
SMILES	Anthrax LF inh2	Autofluor counter	MazF activator	BoNT-A LC inh2	SSB-PriA inh	BoNT-F LC inh
O=C(COc1coc(CN2CCc3ccccc3C2)cc1=O)Nc1ccc(F)cc1F	.	.	211	.	.	.
COC(=O)c1c(NC(=O)Cc2cccs2)sc(C)c1C	.	21860	.	.	.	.
Cn1cccc1Cc1nnc(SCC(=O)NO)n1Cc1ccccc1	/	/	/	/	.	/
CCOC(=O)C1=C(C)NC2=C(C(=O)CC(C)(C)C2)C1c1ccc(O)c(OCC)c1 (configuration not stated)	.	.	.	.	.	.
Oc1ccc(COc2cccc3cccnc23)c2cccnc12	/	/	/	/	.	/
Cc1cc(SC(NC(=O)c2ccccc2)C(=O)c2ccccc2)ncn1 (configuration not stated)	/	/	/	/	.	/
Cc1ccc(S(=O)(=O)NC(CC(=O)O)c2ccco2)cc1 (configuration not stated)	.	16531	.	?	.	.
O=C(Nc1ccc(O)cc1)C1CC=CCC1 (configuration not stated)	.	18689	.	?	.	.
O=C(CNS(=O)(=O)c1ccc(F)cc1F)N1CCOC(c2ccccc2)C1 (configuration not stated)	/	/	/	/	.	/
